Compounds with a hit are over-represented: about 12% of the library has one in this group of screens.
RORgamma inh = ROR gamma (mouse) transcription inhibition. hit rate 5.4% among 310,000. P51450. Drosophila S2 Gal4-RORgamma UAS-luciferase reporter, 20 h. Potency, µM (top dose mostly 53.6 µM), for the others: at the highest dose activity change, negative = inhibition, usual class: inhibitors. AID 2551; also: nearly all actives have a fitted effect of over 60% in size
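Luminescence from a UAS-regulated Photinus luciferase reporter in stably transfected Drosophila Schneider cells is measured; decreased signal marks ROR gamma inhibition. Fusion expression is induced by 700 uM copper sulfate for 20 hr.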
Gal4-VP16 FLuc = inhibits Gal4-VP16 luciferase reporter, ROR gamma counter-screen | Drosophila S2 Gal4-VP16 UAS-luciferase, luminescence, 20 h | Potency, µM (series often up to 53.6 µM), inactives show at the highest dose activity, negative = inhibition, hits mostly inhibitors | hit rate 3.5% among 310,000 | AID 2546;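 also: Gal4-VP16 expression switched on by copper sulfate through the metallothionein promoter; nearly all actives have a fitted effect of over 50% in size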
Sfp PPTase inh = Sfp phosphopantetheinyl transferase inhibition. Q9F4F7. Biochemical Sfp PPTase activity, qHTS. Potency, µM, for inactives: largest response in the series, negative = inhibition, most hits filed as inhibitors. hit rate 3.5% among 310,000. AID 1490;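 also: the enzyme is Sfp with the accession as filed and its product quenches rhodamine fluorescence; 0% = enzyme reaction without inhibitor and -100% = no enzyme wells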
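Step 1, compound plus 15 nM Sfp-PPTase, 15 min, room temperature. Step 2, add rhodamine-CoA (5 uM) and BHQ-2-YbbR (12.5 uM). Step 3, read 525/598 nm fluorescence at 0 and 30 min.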
PLK1 PBD inh = blocks phosphopeptide binding to human PLK1 polo-box domain. hit rate 2.8% among 360,000. P53350. Plk1 PBD binding of FITC phosphopeptide, fluorescence polarization. Potency, µM, without a hit: max response, negative = inhibition, usual class: inhibitors; also: series mostly up to about 57 µM; nearly all actives have a fitted effect of over 65% in size
ALDH1A1 inh = blocks purified human ALDH1A1 activity. Potency, µM (doses to about 75.3 µM), for inactives: at the top dose activity, negative = inhibition, hits mostly inhibitors. Purified ALDH1A1, NADH fluorescence, propionaldehyde substrate. hit rate 7.3% among 220,000. P00352; active = well fitted inhibition curve with a large enough effect, not every such curve was filed as active; inconclusive = small, poorly fitted or top-dose-only effect, or another doubt; inactive = no such curve, though single readings can be large or run the other way;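 also: plate controls were no enzyme wells and a reference inhibitor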
Target sequence (P00352 whole entry, looked up): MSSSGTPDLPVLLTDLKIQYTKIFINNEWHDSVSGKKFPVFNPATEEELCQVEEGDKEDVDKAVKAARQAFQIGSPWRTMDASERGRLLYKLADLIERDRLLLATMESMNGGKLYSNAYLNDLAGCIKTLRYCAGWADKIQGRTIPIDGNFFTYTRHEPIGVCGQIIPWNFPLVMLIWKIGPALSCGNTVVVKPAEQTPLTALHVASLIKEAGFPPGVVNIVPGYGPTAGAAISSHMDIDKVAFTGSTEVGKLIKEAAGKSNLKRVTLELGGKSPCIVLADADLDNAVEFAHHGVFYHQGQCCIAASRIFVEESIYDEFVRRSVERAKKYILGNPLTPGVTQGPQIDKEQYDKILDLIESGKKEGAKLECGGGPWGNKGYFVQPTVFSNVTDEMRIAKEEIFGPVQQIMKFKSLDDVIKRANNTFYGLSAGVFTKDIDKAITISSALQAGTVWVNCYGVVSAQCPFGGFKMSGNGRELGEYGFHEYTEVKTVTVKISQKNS
Active calls of the source: *; ! = not confirmed by another sample; [ ] = another dose, or the depositor's remark. Unless noted, calls follow the shape of the dose curve; as a rule, active = well fitted curve in the direction sought with a large enough effect; inconclusive = small, poorly fitted or top-dose-only effect, or another doubt; inactive = no such curve, though single readings can be large; an effect the other way counts as inactive or inconclusive. Unless noted, % is scaled to controls: 0 for no effect and ±100 for the full control effect; potency is read from the fitted curve at half-maximal effect.

`CCCCCCCCCCCCCCCC(=O)OCC(COP(=O)(O)O)OC(=O)CCCCCCCCCCCCCCC` (stereo not drawn) gave RORgamma inh -2%, Gal4-VP16 FLuc 8%, Sfp PPTase inh 9% and ALDH1A1 inh 0%.
Screening Cn1c(-c2sc3cc(C(F)(F)F)cnc3c2-c2ccccn2)n[nH]c1=S returned RORgamma inh inconclusive, Gal4-VP16 FLuc 3%, Sfp PPTase inh -19%, PLK1 PBD inh -6% and ALDH1A1 inh 35µM*.
Screening CC(=O)N1CN(CCCn2ccnc2)Cc2c1sc1c2CCCC1 returned RORgamma inh 8%, Gal4-VP16 FLuc 2%, Sfp PPTase inh 22%, PLK1 PBD inh inconclusive and ALDH1A1 inh 0%.
CC(C)C[C@H](NC(=O)c1nc[nH]c1C(=O)NC(c1ccccc1)c1ccccc1)C(=O)OCc1ccccc1 was read as RORgamma inh 2.5µM*, Gal4-VP16 FLuc 4.5µM*, Sfp PPTase inh 26%, PLK1 PBD inh 3% and ALDH1A1 inh inconclusive.
CC(C)(C)NC(=O)C12CC3CC(CC(Cl)(C3)C1)C2 was read as RORgamma inh 4%, Gal4-VP16 FLuc -14%, Sfp PPTase inh 28%, PLK1 PBD inh -11% and ALDH1A1 inh 11%.
For CCC(C)(C)C1CCC(=NNC(=S)Nc2ccccc2)CC1 (stereo not drawn) the results were RORgamma inh 11µM*, Gal4-VP16 FLuc inconclusive, Sfp PPTase inh 4%, PLK1 PBD inh -3% and ALDH1A1 inh inconclusive.
For CN(CC(=O)Nc1cccc(F)c1)C(=O)CCSc1ccc(F)cc1 the results were PLK1 PBD inh -11%.
CC(C)(C)NC(=S)NC1CC1 was read as RORgamma inh 13µM*, Gal4-VP16 FLuc inconclusive, Sfp PPTase inh 4% and PLK1 PBD inh -4%.
For S=C(NCCc1ccncc1)Nc1ccccc1 the results were RORgamma inh -16%, Gal4-VP16 FLuc -1%, Sfp PPTase inh 14%, PLK1 PBD inh inconclusive and ALDH1A1 inh -3%.
`O=C(CSc1ccc(-c2ccc3c(c2)OCO3)nn1)Nc1nccs1` gave RORgamma inh -17%, Gal4-VP16 FLuc -14%, Sfp PPTase inh inconclusive, PLK1 PBD inh -1% and ALDH1A1 inh 16%.
Screening CCC(C)c1ccc(NC(=O)Nc2cccnc2)cc1 (stereo not drawn) returned RORgamma inh inconclusive, Gal4-VP16 FLuc inconclusive, Sfp PPTase inh 10% and PLK1 PBD inh -3%.
`COc1ccc(NCc2nnc(SCC(=O)Nc3nc(-c4ccccc4)cs3)n2-c2ccccc2)cc1` gave RORgamma inh 8%, Gal4-VP16 FLuc 5µM*, Sfp PPTase inh 11%, PLK1 PBD inh -5% and ALDH1A1 inh inconclusive.
Cc1cc(C(=O)COC(=O)C(C)NC(N)=O)c(C)n1Cc1ccco1 (stereo not drawn) was read as RORgamma inh -2%, Gal4-VP16 FLuc -7%, Sfp PPTase inh 7%, PLK1 PBD inh -14% and ALDH1A1 inh 4%.
For CN(C)c1ccc(/C=C/c2nc3ccccc3c(=O)[nH]2)cc1 the results were RORgamma inh 2µM*, Gal4-VP16 FLuc inconclusive, Sfp PPTase inh 10% and PLK1 PBD inh 3%.
For Cc1c(N2C(=O)/C(=C3/C(=O)N(C)c4ccccc43)SC2=S)c(=O)n(-c2ccccc2)n1C the results were RORgamma inh 7.9µM*, Gal4-VP16 FLuc 9%, Sfp PPTase inh -3%, PLK1 PBD inh -15% and ALDH1A1 inh 0%.
For Cc1cccc(C(C)C)c1NC(=O)CN1C(=O)NC2(CCc3ccccc32)C1=O (stereo not drawn) the results were PLK1 PBD inh 2%.
For Cc1ccc(C(=O)N[C@@H](C)CN2C3=NC[C@H](C(C)C)N3C[C@H]2Cc2ccc(O)cc2)cc1Br the results were RORgamma inh inconclusive, Gal4-VP16 FLuc inconclusive, Sfp PPTase inh 40µM*, PLK1 PBD inh 27µM* and ALDH1A1 inh inconclusive.
For CCCC(=O)NC(=S)Nc1cccc(NC(=O)c2ccccc2Cl)c1 the results were RORgamma inh inconclusive, Gal4-VP16 FLuc inconclusive, Sfp PPTase inh -1%, PLK1 PBD inh -3% and ALDH1A1 inh inconclusive.
CC(C)c1ccc(O)c(NC(=S)NC(=O)c2ccc3c(c2)OCO3)c1 was read as RORgamma inh 0.56µM*, Gal4-VP16 FLuc 1.4µM*, Sfp PPTase inh -22% and PLK1 PBD inh -14%.
COc1ccc(NC(=O)c2cc(-c3cc(Cl)ccc3C)n[nH]2)cn1 was read as PLK1 PBD inh -16%.
Screening N=C(N)SCc1cccc(-c2nc3ccccc3c(=O)o2)c1 returned ALDH1A1 inh -8%[13.5 µM].
C[C@@H]1CCCN(CP(=O)(c2ccccc2)c2ccccc2)C1 was read as ALDH1A1 inh 2%[13.5 µM].
Cc1cccc(OCCCSc2nc3ccccc3[nH]2)c1 was read as RORgamma inh -14%, Gal4-VP16 FLuc 0%, Sfp PPTase inh 8%, PLK1 PBD inh 4% and ALDH1A1 inh inconclusive.
For CCC(C)(C)n1nnnc1C(c1cc2cc3c(cc2[nH]c1=O)OCO3)N1CCN(C)CC1 (stereo not drawn) the results were RORgamma inh -9%[10 µM], Gal4-VP16 FLuc -7%, Sfp PPTase inh 11%, PLK1 PBD inh -6% and ALDH1A1 inh inconclusive.
`Cc1ccc(CCNC(=O)C2CCN(C(=O)c3sccc3-n3cccc3)CC2)cc1` gave RORgamma inh 45%, Gal4-VP16 FLuc 7%, Sfp PPTase inh 1%, PLK1 PBD inh -3% and ALDH1A1 inh 1µM*.
`CC(C)[C@H](NC(=O)[C@H](CCC(N)=O)NC(=O)CNC(=O)[C@@H]1CCCN1C(=O)[C@H](Cc1ccc(O)cc1)NC(=O)CN)C(=O)O` gave RORgamma inh 11%, Gal4-VP16 FLuc 0% and Sfp PPTase inh -12%.
COc1ccc2c(C)c(CC(=O)N3CCN(C(=O)C4COc5ccccc5O4)CC3)c(=O)oc2c1C (stereo not drawn) was read as RORgamma inh 16%, Gal4-VP16 FLuc 3%, Sfp PPTase inh 14% and PLK1 PBD inh 3.4µM*.
`Cc1ccc(C)c(S(=O)(=O)c2c[nH]c(=S)[nH]c2=O)c1` gave RORgamma inh -10%, Gal4-VP16 FLuc 7%, Sfp PPTase inh -12% and PLK1 PBD inh -29%.
COc1ccccc1NC(=S)NCc1ccccc1Cl was read as RORgamma inh 8.9µM*, Gal4-VP16 FLuc 7.1µM*, Sfp PPTase inh 3% and PLK1 PBD inh -3%.
C/C(=N\NC(=O)C(c1ccccc1)c1ccccc1)c1ccc(O)cc1 was read as RORgamma inh 20%, Gal4-VP16 FLuc 0%, Sfp PPTase inh 7% and PLK1 PBD inh -16%.
`O=C(/C=C/c1ccc(-c2ccccc2[N+](=O)[O-])o1)c1ccc(F)cc1` gave RORgamma inh inconclusive, Gal4-VP16 FLuc 4%, Sfp PPTase inh 5%, PLK1 PBD inh -3% and ALDH1A1 inh -1%.
`CCOc1ccc(Nc2nc3ccccc3c(=O)s2)cc1` gave RORgamma inh 4µM*, Gal4-VP16 FLuc inconclusive, Sfp PPTase inh 22% and PLK1 PBD inh -3%.
O=C(O)C/C=C(\NC(=O)OCc1ccccc1)C(=O)OCc1ccccc1 was read as RORgamma inh 20%, Gal4-VP16 FLuc -4%, Sfp PPTase inh 79µM*, PLK1 PBD inh -5% and ALDH1A1 inh 0.28µM*.
Screening S=c1nc(-c2cc(Cl)cc(Cl)c2)[nH][nH]1 returned RORgamma inh inconclusive, Gal4-VP16 FLuc -13%, Sfp PPTase inh 40µM*, PLK1 PBD inh 24µM* and ALDH1A1 inh 11µM*.
COc1ccccc1/C=C/CN1CCCC(CO)(Cc2cccc(Cl)c2)C1 (stereo not drawn) was read as RORgamma inh -14%, Gal4-VP16 FLuc -20%, Sfp PPTase inh -6%, PLK1 PBD inh -1% and ALDH1A1 inh inconclusive.

Screening data: PubChem BioAssay, National Center for Advancing Translational Sciences (NCATS)
